Experimental findings from PubChem BioAssay (Tox21) are described below.

A number with no mark means an inactive call. Results filed as inconclusive are left out. Activity calls are given as the source filed them. Unless noted, the call rests on the fitted dose curve; in most records, active means well fitted curve in the direction sought with a large enough effect in the repeat runs; inconclusive means weak or mixed curves; inactive means no such curve, though single readings can be large; an effect the other way counts as inactive or inconclusive.

Test [1] can be described thus: A CellTox Green Cytotoxicity Assay to monitor cytotoxicity in HepG2 cells - 8 hour (AID 1224890). Further: nearly all actives have a fitted effect of over 45% in size. An outline of the steps:
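Continuous culture of HepG2 cells with a membrane-impermeant DNA dye; rising fluorescence marks dead cells. Compound exposure lasted up to 40 h at 37 C, with reads every 8 h from 0 h.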

Test [2] is described as follows: qHTS assay to identify small molecule antagonists of the estrogen receptor alpha (ER-alpha) signaling pathway using the BG1 cell line in the presence of 0.1 nM 17-beta-estradiol - cell viability counter screen (AID 1259241). Further: nearly all actives have a fitted effect of over 40% in size. An outline of the steps: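 In this screen, hormone-deprived VM7Luc4E2 cells were seeded at 4,000 per well, dosed with compound and 0.1 nM estradiol final, and incubated 22 hr at 37C and 5% CO2; fluorogenic live-cell protease signal reported viability.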
A general note: In qHTS, concentration-response curves come from the screen itself.

Test [3] can be described thus: qHTS assay to identify small molecule antagonists of the androgen receptor (AR) signaling pathway using the MDA cell line in the presence of 0.5 nM R1881 - cell viability counter screen (AID 1259242). Further: nearly all actives have a fitted effect of over 45% in size. A digest of the protocol:
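Fluorescence from CellTiter-Fluor, which reports protease activity of live cells, was read 30 min after reagent addition to MDA-kb2 cells that had been incubated 16 hr with compound and 0.5 nM R1881.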

The target in test [4] is Estrogen receptor (Homo sapiens) (UniProt P03372). Put plainly: qHTS assay to identify small molecule antagonists of the estrogen receptor alpha (ER-alpha) signaling pathway using the BG1 cell line in the presence of 0.1 nM 17-beta-estradiol (AID 1259244). Further: nearly all actives have a fitted effect of over 50% in size. Further: potency means the concentration at half of the fitted maximal effect. A digest of the protocol: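 Quantitative high-throughput screen in VM7Luc4E2 cells: compound plus 0.1 nM E2 (final), 22 h, 37C, 5% CO2; ONE-Glo added, 30 min room temperature, luminescence measured.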

Test [5] is described as follows: qHTS assay to identify small molecule HDAC inhibitors (AID 1259364). Further: top concentration of the series differs between compounds; nearly all actives have a fitted effect of over 45% in size. A digest of the protocol: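 Endogenous HDAC class I/II activity was measured in wild-type HCT-116 cells by HDAC-Glo luminescence after 2 h compound treatment.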
Test [6] is described as follows: qHTS assay to identify small molecule HDAC inhibitors - cell viability counter screen (AID 1259365). Further: series mostly up to about 92 µM; nearly all actives have a fitted effect of over 50% in size. An outline of the steps: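 Measured quantity is CellTiter-Glo luminescence from wild-type HCT-116 cells after compound incubation of 2hr at 37C, 5% CO2; reagent developed 30min at room temperature.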
The nature of test [7]: qHTS assay to identify small molecule agonists of the sonic hedgehog signaling (Shh) pathway - cell viability counter screen (AID 1259366). Further: nearly all actives have a fitted effect of over 50% in size. A digest of the protocol: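 In quantitative high-throughput format, 3T3 Gli1-Luc cells were exposed to compounds for 24hr and multiplexed for viability using CellTiter-Fluor, incubated 1hr at 37C before the fluorescence read.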
Test [8] is described as follows: qHTS assay to identify small molecule antagonists of the sonic hedgehog signaling (Shh) pathway - cell viability counter screen (AID 1259367). Further: nearly all actives have a fitted effect of over 55% in size. An outline of the steps: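 After a 4 hr settling period, 3T3 Gli1-Luc cells were treated with DMSO-dissolved chemicals and conditioned medium, kept 24 hr at 37C in 5% CO2, and assayed for viability by CellTiter-Fluor fluorescence following 1 hr reagent incubation.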

Test [9] is described as follows: qHTS assay to identify small molecule agonists of the sonic hedgehog signaling (Shh) pathway (AID 1259368; calls by dose curve;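 further: NIH/3T3-derived 3T3Gli1-Luc cells carrying a stable Gli1-driven firefly luciferase reporter; series mostly up to about 92 µM; nearly all actives have a fitted effect of over 15% in size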). A digest of the protocol:
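Luminescent signal was taken as a measure of Gli1-controlled luciferase expression in stably transfected NIH/3T3-derived cells that had been treated for 24 hr with compounds delivered in DMSO.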

Test [10] in a line: qHTS assay to identify small molecule antagonists of the sonic hedgehog signaling (Shh) pathway (AID 1259369; calls by dose curve; further: nearly all actives have a fitted effect of over 45% in size; further: potency means the concentration at half of the fitted maximal effect). A digest of the protocol: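 Screening used 3T3Gli1-Luc cells at 2,000 per well, compounds delivered in DMSO, and conditioned medium as agonist stimulus; plates incubated 24hr at 37 C and 5% CO2 before a 30min luciferase step.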
Test [11] addresses Estrogen receptor beta (Homo sapiens) (UniProt Q92731). Nature of the test: qHTS assay to identify small molecule agonists of the estrogen receptor beta (ER-beta) signaling pathway (AID 1259377; active means well fitted activation curve with a large enough effect in the signal ratio in the repeat runs, not every such curve was filed as active; the % refers to the signal ratio). A digest of the protocol:
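Reporter cells (HEK293T, ER-beta-UAS-bla) receive compounds or DMSO after a 6 hr pre-incubation. They then incubate 16 hr at 37C/5% CO2, and fluorescence from LiveBLAzer B/G substrate is measured after 2 hours at room temperature.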

The target is the same in test [12]. Nature of the test: qHTS assay to identify small molecule antagonists of the estrogen receptor beta (ER-beta) signaling pathway (AID 1259378; active means well fitted inhibition curve with a large enough effect in the signal ratio in the repeat runs, not every such curve was filed as active; the % refers to the signal ratio). A digest of the protocol:
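ER-beta-UAS-bla HEK293T (GripTite) cells in 2% charcoal-stripped FBS medium were preincubated 6 hr at 37C, dosed with compound, then stimulated with 1 nM E2 (final) for 16 hr; beta-lactamase reporter read by B/G FRET fluorescence after 2 hr substrate loading.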

A short description of test [13]: qHTS assay to identify small molecule agonists of the androgen receptor (AR) signaling pathway in the presence of an antagonist - cell viability counter screen (AID 1259379).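 Further: MDA-kb2 human breast cancer cells carrying an MMTV luciferase reporter; series mostly up to about 92 µM; nearly all actives have a fitted effect of over 25% in size.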 An outline of the steps:
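In MDA-kb2 cells (human breast carcinoma, MMTV-luciferase), compounds at 15 concentrations plus 3.0uM nilutamide; 16 hr, 37C, 0% CO2; CellTiter-Fluor fluorescence read for viability.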

Test [14] can be described thus: qHTS assay to identify small molecule agonists of the estrogen receptor beta (ER-beta) signaling pathway - cell viability counter screen (AID 1259380). Further: nearly all actives have a fitted effect of over 30% in size. Further: potency means the concentration at half of the fitted maximal effect. An outline of the steps:
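Viability of ER-beta-UAS-bla HEK293T cells was determined by CellTiter-Glo luminescence following 16 hr treatment with test compounds at 37C.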

A short description of test [15]: qHTS assay to identify small molecule antagonists of the estrogen receptor beta (ER-beta) signaling pathway - cell viability counter screen (AID 1259382). Further: nearly all actives have a fitted effect of over 55% in size. Further: potency means the concentration at half of the fitted maximal effect. A digest of the protocol: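 Tox21 10K library tested in qHTS format on ER-beta-bla HEK293T cells stimulated with 1nM E2; 16 hr treatment at 37C. Same-well CellTiter-Glo luminescence served as the cell viability measure.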

For test [16], the target named is Estrogen receptor (Homo sapiens) (UniProt P03372). Nature of the test: qHTS assay to identify small molecule agonists of the estrogen receptor alpha (ER-alpha) signaling pathway in the presence of an antagonist (AID 1259383; calls by dose curve; further: top concentration of the series differs between compounds; nearly all actives have a fitted effect of over 15% in size). A digest of the protocol:
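In VM7Luc4E2 cells, 4,000 per well, compounds at 15 concentrations were co-incubated 22hr at 37C with 10.0nM final ICI-182,780. Luminescence from the stably transfected 4×ERE-luciferase reporter was recorded 30min after ONE-Glo addition.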

The nature of test [17]: qHTS assay to identify small molecule agonists or antagonists of the thyroid stimulating hormone receptor (TSHR) signaling pathway - wild type cell line counter screen (AID 1259384; calls by dose curve). An outline of the steps: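 Wild-type HEK293 cells were plated 18 h at 37 C/5% CO2, pin-dosed with compound plus Ro20-1724 medium, held 30 min at room temperature, then given cAMP-d2 and anti-cAMP-cryptate; fluorescence was read after 1 h. Fifteen concentrations, triplicate.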

Estrogen receptor beta (Homo sapiens), sequence (Q92731 whole entry, looked up): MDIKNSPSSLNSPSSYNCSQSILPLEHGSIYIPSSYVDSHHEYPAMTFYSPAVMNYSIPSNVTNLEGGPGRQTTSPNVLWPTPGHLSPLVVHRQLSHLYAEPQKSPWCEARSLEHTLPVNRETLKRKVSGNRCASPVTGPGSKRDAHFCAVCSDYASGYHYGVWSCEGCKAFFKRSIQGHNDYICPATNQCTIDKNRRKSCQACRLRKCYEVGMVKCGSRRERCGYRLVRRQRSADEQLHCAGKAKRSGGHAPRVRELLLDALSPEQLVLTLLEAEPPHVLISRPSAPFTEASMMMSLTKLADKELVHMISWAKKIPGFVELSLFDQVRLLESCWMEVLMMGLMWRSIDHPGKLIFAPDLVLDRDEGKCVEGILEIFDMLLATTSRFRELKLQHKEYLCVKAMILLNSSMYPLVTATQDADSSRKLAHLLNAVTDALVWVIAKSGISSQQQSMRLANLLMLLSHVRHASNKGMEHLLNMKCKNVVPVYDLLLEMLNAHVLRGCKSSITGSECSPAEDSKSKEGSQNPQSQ
Estrogen receptor (Homo sapiens), sequence (P03372 whole entry, looked up): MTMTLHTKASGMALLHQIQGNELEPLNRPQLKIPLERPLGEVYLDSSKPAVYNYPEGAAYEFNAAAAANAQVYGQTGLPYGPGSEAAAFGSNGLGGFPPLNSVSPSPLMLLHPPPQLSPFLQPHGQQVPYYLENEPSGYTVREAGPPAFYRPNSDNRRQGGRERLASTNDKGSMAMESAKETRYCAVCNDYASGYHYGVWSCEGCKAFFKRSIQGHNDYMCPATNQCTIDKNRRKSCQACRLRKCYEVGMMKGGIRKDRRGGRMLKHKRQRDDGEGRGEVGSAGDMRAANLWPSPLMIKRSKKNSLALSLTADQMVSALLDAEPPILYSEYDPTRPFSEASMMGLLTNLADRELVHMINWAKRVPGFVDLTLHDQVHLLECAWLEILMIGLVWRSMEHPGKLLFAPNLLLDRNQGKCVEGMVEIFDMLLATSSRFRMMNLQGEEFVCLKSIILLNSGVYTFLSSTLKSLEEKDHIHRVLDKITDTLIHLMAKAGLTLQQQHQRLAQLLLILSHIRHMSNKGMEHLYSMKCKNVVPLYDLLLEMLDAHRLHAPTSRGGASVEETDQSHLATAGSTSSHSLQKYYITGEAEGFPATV

Regarding `C=C(C)C(=O)OCCC(F)(F)C(F)(F)C(F)(F)C(F)(F)C(F)(F)C(F)(F)F`, the Potency result in [1], in test [2], in test [3], in test [4], in test [5] and in test [6] was “inactive” in each case. Moreover, the Potency entry in test [7], in test [8], in test [9], in test [10], in test [11] and in [12] was “inactive” each time. In addition, the Potency result in test [13], in test [14], in [15], in test [16] and in [17] was “inactive” each time.

`O=C(CCS)OCC(COC(=O)CCS)(COC(=O)CCS)COC(=O)CCS`: the Potency result in test [1], in test [2], in [3], in test [4], in [5] and in test [6] was “inactive” throughout. For the same compound, the Potency result in test [7], in test [8], in [9], in test [10], in test [11] and in test [12] was “inactive” throughout. Besides, the Potency result in test [15], in [16] and in test [17] was “inactive” throughout.

Take `CC(C)(C)C1(CCc2ccc(Cl)cc2)CO1` (centres undefined): the Potency entry in test [1], in test [2], in test [3], in test [4], in [5] and in test [6] was “inactive” throughout. In addition, the Potency entry in test [7], in test [8], in [9], in test [10], in test [13] and in test [14] was “inactive” each time. Besides, the Potency entry in test [15], in test [16] and in [17] was “inactive” in each case.

In the case of `CCCCCCCCCCCSCC(=O)O`, the Potency result in test [1], in test [2], in [3], in test [5], in [6] and in test [7] was “inactive” throughout. Besides, the Potency entry in test [8], in [9], in test [13], in test [16] and in [17] was “inactive” throughout. The Potency in test [4] was 54.5 µM (active); in test [14] it was 27.3 µM (active); in [15] it was 24.3 µM (active).

For the compound `CCOc1ncc(F)c(=O)[nH]1`, the Potency entry in [1], in [2], in test [3], in test [4], in test [5] and in test [6] was “inactive” throughout. For the same compound, the Potency entry in test [7], in test [8], in test [9], in [10], in test [11] and in test [12] was “inactive” throughout. The Potency result in test [13], in test [14], in [15], in [16] and in test [17] was “inactive” throughout.

Regarding `CCCCCCCC/C=C\CCCCCCCC(=O)OCCO`, the Potency result in [1], in test [2], in test [3], in test [4], in [5] and in test [6] was “inactive” throughout. Also, the Potency entry in [7], in test [8], in test [9], in [11], in [13] and in test [16] was “inactive” throughout. Moreover, the Potency entry in test [17] was “inactive”. Also, in test [10], the Potency was 36.2 µM (active).

In the case of `CC(C)C(=O)OCCOc1ccccc1`, the Potency entry in [1], in test [2], in [3], in test [4], in test [5] and in test [6] was “inactive” each time. Besides, the Potency result in [7], in test [8], in [9], in test [10], in [11] and in test [12] was “inactive” in each case. For the same compound, the Potency result in test [13], in [14], in test [15], in test [16] and in [17] was “inactive” in each case.
